Experiment [1] can be described thus: qHTS to identify inhibitors of the type 1 interferon - major histocompatibility complex class I in skeletal muscle: primary screen against the NCATS LOPAC collection (AID 1347405).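 Also: human myoblasts with HiBiT tag on endogenous HLA-B stimulated by IFN-beta; lytic HiBiT luminescence reporting HLA-B protein level.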 Also: potency is read from the fitted curve at half-maximal effect. Put shortly:
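First, engineered myoblasts carrying HLA-B-HiBiT were seeded in medium lacking dexamethasone with 4 ng/ml IFN-beta. After 1 hr, compounds were pinned in (top 46 uM final, 7 points). After 24 hrs at 37 C, luminescence was measured following 10 min lysis.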
For orientation: In qHTS, concentration-response curves come from the screen itself.

Experiment [2] in a line: qHTS to identify inhibitors of the type 1 interferon - major histocompatibility complex class I in skeletal muscle: primary screen against the NCATS Pharmaceutical Collection (AID 1347407).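 Also: luminescence of HiBiT knocked into endogenous HLA-B as interferon-induced MHC class I level.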 Put shortly:
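HLA-B HiBiT myoblasts, dexamethasone-free growth medium + 4 ng/ml IFN-b; compounds pinned 1 h after seeding, […] from 46 uM; 24 h, 37 C, 5% CO2; lytic HiBiT detection, 10 min RT, luminescence.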

Experiment [3] is described as follows: qHTS for inhibitors of adenylyl cyclases using a fission yeast platform: a pilot screen against the NCATS LOPAC library (AID 1347410). Put shortly: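 Read-out: fbp1-GFP fluorescence by laser scanning cytometry (488 nm laser), a gain of signal when AC/cAMP-PKA signalling is inhibited. Strain CHP2027 expressing AC9, GNAS and PDE4D2; compounds at up to 57 µM; 18 h, 30C.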

Experiment [4] has as its target Protein phosphatase 1D (Homo sapiens) (UniProt O15297). The experiment is described as follows: RapidFire Mass Spectrometry qHTS Assay for Modulators of WT P53-Induced Phosphatase 1 (WIP1) (AID 1347424).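 Also: amount of dephosphorylated VEPPL-S-QETFS peptide product formed by WIP1; series mostly up to about 63 µM.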 Put shortly: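 RapidFire mass spectrometry measured dephosphorylated peptide after 5 min room-temperature reaction of 2 uM VEPPL-pS-QETFS with 10 nM WIP1 (50 mM Tris-HCl pH 7.5, 30 mM MgCl2, 0.1 mM EGTA, BSA), following 1 hr compound preincubation; 1 uM isotope-labelled product standard.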

For experiment [5] the target is unchanged. The experiment is described as follows: Rhodamine-PBP qHTS Assay for Modulators of WT P53-Induced Phosphatase 1 (WIP1) (AID 1347425). Put shortly:
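Read-out: Rhodamine-PBP fluorescence (ex 525/em 598 nm) for released Pi, read each minute for 11 min after adding 10 uM VEPPL-pS-QETFS; signal taken as f1 minus pre-substrate f0. Enzyme 5 nM WIP1 with 1 hr room-temperature compound preincubation.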

Experiment [6] can be described thus: Validation qHTS assay for inhibitors of Activation Induced Cytidine Deaminase (AID): UDG Counterscreen signal (AID 1347427). Put shortly: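 Fluorescence at 560 nm excitation, 665 nm emission reports UDG signal after 250 mM NaOH (2x) addition and 30 min. Enzymes (AID 1 uM, UDG 2 U/mL, at 4/3x) preincubated 10 min with compound, then 4 h with 4x 250 nM DJC20/DJC23 substrate at room temperature.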

Experiment [7] has as its target Single-stranded DNA cytosine deaminase (Homo sapiens) (UniProt Q9GZX7). The experiment in a line: Validation qHTS assay for inhibitors of Activation Induced Cytidine Deaminase (AID): AID signal (AID 1347429). Put shortly: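 Steps: dispense AID with UDG; pin-transfer compound up to 114 uM final; add DJC20/DJC23 substrate and hold 4 hr at room temperature; add NaOH, hold 30 min; read FRET signal (540/590 nm).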

The nature of experiment [8]: Primary qHTS for inhibitors of La Crosse Virus (LACV) - induced cell death in SH-SY5Y cells (AID 1508616).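 Also: top concentration of the series differs between compounds; higher means more rescue of cells from virus-induced death.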 Put shortly:
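SH-SY5Y, 6000 cells/well; cpd via pin tool in DMSO; LACV 0.01 MOI; 6 d 37C 5% CO2; ATPLite, 5 min RT; luminescence normalized to ±virus DMSO controls.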

In experiment [9] the target is Calcium and integrin-binding protein 1 (Homo sapiens) (UniProt Q99828). The experiment is described as follows: Validation qHTS for Identification of Calcium Integrin Binding protein 1 (CIB1) Competitor (AID 1508618). Put shortly:
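CIB1-GST (1 uM final) in 5 mM HEPES pH 7.4, 125 mM NaCl, 5 mM CaCl2, 0.01% Tween20 was preincubated 15 min at room temperature with compound (up to 114 uM), then FITC-alphaIIb peptide (100 nM) added for 15 min; fluorescence polarization read.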

Experiment [10] shares this target. The experiment in a line: Primary qHTS for Identification of Calcium Integrin Binding Protein 1 (CIB1) Competitor (AID 1508620). Also: potency is read from the fitted curve at half-maximal effect. Put shortly:
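CIB1-GST (1 uM final) and compound incubated 15 min at room temperature before adding FITC-alphaIIb peptide tracer (100 nM final). Competition for binding read by fluorescence polarization (ex 480, em 540) after another 15 min at room temperature.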

Experiment [11] concerns the target Lysine-specific demethylase 5B (Homo sapiens) (UniProt Q9UGL1). The experiment in a line: Optimization screen for KDM5B Histone Demethylases FDH coupled qHTS against the LOPAC library (AID 1347166). Put shortly:
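KDM5BDeltaAP (200nM final) in 50mM HEPES pH 7.5, 0.01% Tween-20 was preincubated with compound for 10 min at room temperature. A substrate mix of 12.5uM H3K4Me3, 25uM a-ketoglutarate, ascorbate, Fe2+, NAD+ and formaldehyde dehydrogenase was then added. NADH fluorescence (340/450 nm) was read initially and after 30 min.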

A short description of experiment [12]: Confirmatory qHTS for small molecule stabilizers of the endoplasmic reticulum resident proteome: Secreted ER Calcium Modulated Protein (SERCaMP) assay (AID 1508628). Also: potency is read from the fitted curve at half-maximal effect; nearly all actives have a fitted effect of over 40% in size. Put shortly:
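Reporter secretion upon ER calcium depletion (100 nM thapsigargin, 4 h, 37C) is measured as medium luminescence with coelenterazine, after 16 h compound pretreatment of SH-SY5Y-GLuc-SERCaMP cells; primary at three concentrations up to 38.3 uM, follow-up at 11 (up to 76.6 uM).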

Experiment [13] addresses Calcium and integrin-binding protein 1 (Homo sapiens) (UniProt Q99828). The experiment is described as follows: Confirmatory qHTS for Identification of Calcium Integrin Binding Protein 1 (CIB1) Competitor (AID 1508617). Also: nearly all actives have a fitted effect of over 65% in size. Put shortly:
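Fluorescence polarization competition: CIB1-GST (1 uM final) in 5 mM HEPES pH 7.4, 125 mM NaCl, 5 mM CaCl2, 0.01% Tween20 preincubated 15 min RT with compound (up to 114 uM), then FITC-alphaIIb peptide (100 nM) added, 15 min RT.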

A short description of experiment [14]: qHTS to identify inhibitors of the type 1 interferon - major histocompatibility complex class I in skeletal muscle: primary screen against the NCATS Mechanism Interrogation Plate v5.0 (MIPE) Libary (AID 1347411). Also: nearly all actives have a fitted effect of over 65% in size. Put shortly: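 Seed engineered human myoblasts (HLA-B HiBit) in medium without dexamethasone containing 4 ng/ml IFN-beta; after 1 hr add compound titrations (top 46 uM final). Incubate 24 hrs at 37 C, lyse 10 min with HiBiT reagent, read luminescence.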

Each structure is given as a SMILES string. Several values for one entry are separate records, joined by “and”; a condition that tells them apart may be missing. Equal entries are not always repeated. Results filed as inconclusive are left out. Activity calls are given as the source filed them. Calls follow the shape of the dose curve; as a rule, active = well fitted curve in the direction sought with a large enough effect; inconclusive = small, poorly fitted or top-dose-only effect, or another doubt; inactive = no such curve, though single readings can be large; an effect the other way counts as inactive or inconclusive.

Calcium and integrin-binding protein 1 (Homo sapiens), sequence (Q99828 whole entry, looked up): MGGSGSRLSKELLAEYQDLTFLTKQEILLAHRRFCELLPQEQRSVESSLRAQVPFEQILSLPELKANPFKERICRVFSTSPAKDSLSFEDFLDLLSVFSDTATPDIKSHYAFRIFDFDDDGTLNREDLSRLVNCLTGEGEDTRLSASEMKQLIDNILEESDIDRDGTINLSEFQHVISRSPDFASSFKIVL
Single-stranded DNA cytosine deaminase (Homo sapiens), sequence (Q9GZX7 whole entry, looked up): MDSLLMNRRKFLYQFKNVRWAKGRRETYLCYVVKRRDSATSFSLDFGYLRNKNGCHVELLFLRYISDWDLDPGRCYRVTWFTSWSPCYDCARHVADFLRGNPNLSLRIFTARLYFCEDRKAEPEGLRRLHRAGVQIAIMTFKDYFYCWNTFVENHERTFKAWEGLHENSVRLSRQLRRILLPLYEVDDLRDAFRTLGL
Lysine-specific demethylase 5B (Homo sapiens), sequence (Q9UGL1 whole entry, looked up): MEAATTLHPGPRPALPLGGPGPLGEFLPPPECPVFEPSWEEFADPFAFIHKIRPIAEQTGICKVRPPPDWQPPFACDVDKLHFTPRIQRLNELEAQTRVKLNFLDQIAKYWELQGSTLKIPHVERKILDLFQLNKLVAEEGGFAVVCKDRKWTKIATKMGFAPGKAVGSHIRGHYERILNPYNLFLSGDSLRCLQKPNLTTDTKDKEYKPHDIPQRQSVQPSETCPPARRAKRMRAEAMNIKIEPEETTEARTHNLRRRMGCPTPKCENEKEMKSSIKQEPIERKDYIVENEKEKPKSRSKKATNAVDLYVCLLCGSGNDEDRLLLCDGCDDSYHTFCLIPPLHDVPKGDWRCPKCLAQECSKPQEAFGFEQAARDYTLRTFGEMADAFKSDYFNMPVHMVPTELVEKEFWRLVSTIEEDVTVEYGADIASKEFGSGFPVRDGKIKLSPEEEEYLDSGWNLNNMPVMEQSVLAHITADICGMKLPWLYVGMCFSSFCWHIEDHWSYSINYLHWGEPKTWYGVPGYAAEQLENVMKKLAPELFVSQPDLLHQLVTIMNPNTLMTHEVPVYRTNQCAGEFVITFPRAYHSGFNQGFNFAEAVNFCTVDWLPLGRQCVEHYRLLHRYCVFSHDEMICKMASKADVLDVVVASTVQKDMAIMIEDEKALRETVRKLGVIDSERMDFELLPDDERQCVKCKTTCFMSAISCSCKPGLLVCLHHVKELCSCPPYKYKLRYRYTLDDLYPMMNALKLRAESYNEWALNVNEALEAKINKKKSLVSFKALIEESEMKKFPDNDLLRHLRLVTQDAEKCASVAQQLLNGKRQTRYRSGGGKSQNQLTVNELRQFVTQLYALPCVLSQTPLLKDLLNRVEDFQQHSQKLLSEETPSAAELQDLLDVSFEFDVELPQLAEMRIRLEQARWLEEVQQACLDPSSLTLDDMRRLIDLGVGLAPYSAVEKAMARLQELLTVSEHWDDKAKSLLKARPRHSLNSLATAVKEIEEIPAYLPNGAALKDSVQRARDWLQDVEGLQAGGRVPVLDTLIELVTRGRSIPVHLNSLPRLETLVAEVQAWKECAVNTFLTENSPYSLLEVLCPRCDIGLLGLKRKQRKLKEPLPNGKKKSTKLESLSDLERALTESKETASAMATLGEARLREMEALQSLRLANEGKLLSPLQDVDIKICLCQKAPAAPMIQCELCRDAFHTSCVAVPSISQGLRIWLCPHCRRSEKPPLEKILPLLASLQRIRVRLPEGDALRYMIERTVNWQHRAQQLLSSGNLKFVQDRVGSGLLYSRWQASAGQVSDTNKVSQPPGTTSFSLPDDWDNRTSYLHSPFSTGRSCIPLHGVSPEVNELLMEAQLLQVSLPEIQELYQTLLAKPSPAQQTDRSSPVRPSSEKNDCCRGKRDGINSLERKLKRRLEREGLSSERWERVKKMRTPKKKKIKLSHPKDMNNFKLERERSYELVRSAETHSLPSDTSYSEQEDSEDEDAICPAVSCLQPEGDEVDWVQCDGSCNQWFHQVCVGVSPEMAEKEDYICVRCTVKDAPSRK
Protein phosphatase 1D (Homo sapiens), sequence (O15297 whole entry, looked up): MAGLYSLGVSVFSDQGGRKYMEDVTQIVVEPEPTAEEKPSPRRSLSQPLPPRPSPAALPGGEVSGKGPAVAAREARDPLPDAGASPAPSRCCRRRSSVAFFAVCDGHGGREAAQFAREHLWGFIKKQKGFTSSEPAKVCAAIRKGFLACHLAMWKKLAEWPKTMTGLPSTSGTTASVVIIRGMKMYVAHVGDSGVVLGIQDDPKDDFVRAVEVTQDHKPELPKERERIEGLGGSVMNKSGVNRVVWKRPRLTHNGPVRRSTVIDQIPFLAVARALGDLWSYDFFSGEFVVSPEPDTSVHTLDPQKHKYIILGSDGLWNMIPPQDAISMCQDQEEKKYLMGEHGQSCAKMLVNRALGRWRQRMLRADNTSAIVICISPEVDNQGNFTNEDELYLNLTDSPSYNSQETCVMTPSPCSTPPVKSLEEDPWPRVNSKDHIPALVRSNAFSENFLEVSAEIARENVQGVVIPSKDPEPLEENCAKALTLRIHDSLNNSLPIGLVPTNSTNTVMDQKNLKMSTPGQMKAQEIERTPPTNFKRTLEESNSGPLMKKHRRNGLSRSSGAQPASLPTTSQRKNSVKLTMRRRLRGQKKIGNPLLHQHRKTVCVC

As for `CC1=C(C)C(=O)C(CCCCC#CCCCC#CCO)=C(C)C1=O`, the Potency result in experiment [1], in experiment [2], in experiment [4], in experiment [7], in [8] and in [10] was “inactive” each time. Also, the call in experiment [3], in [5], in [6] and in experiment [9] was inactive.

Regarding `COC(=O)C1=C(C)NC(C)=C(C(=O)OCCN(C)Cc2ccccc2)C1c1cccc([N+](=O)[O-])c1` (centres undefined), the Potency result in experiment [2], in experiment [4], in experiment [7], in [8] and in [10] was “inactive” throughout. The outcome in experiment [3] and in [6] was inactive.

With `CCCCNC(=O)NS(=O)(=O)c1ccc(C)cc1`, the Potency result in [11], in [4], in [7], in [8] and in experiment [10] was “inactive” throughout. Also, the molecule was called inactive in experiment [3], in experiment [5] and in [6].

`CCCC(C(=O)OCCN(CC)CC)(c1ccccc1)c1ccccc1`: the Potency entry in [11], in experiment [2], in [4], in [7], in experiment [8] and in [10] was “inactive” throughout. Besides, the molecule was called inactive in experiment [3], in experiment [5] and in experiment [6].

Take `NC(=Nc1ccccc1)Nc1ccccc1`: the Potency result in experiment [2], in experiment [4], in experiment [8] and in [10] was “inactive” throughout. Further, in [5], the molecule was called inactive. Moreover, the Potency in experiment [12] was 3.55 µM (active) and 5.62 µM (active) and 355 nM (active).

In the case of `CCn1cc(C(=O)O)c(=O)c2cc3c(cc21)OCO3`, the Potency entry in experiment [1], in experiment [2], in [4], in experiment [7], in [8] and in [10] was “inactive” throughout. The result in experiment [3], in experiment [6] and in experiment [9] was inactive.

With `C[n+]1cc2c3c(ccc2c2ccc4cc5c(cc4c21)OCO5)OCO3`, the figures for the Potency in experiment [1] and in experiment [10] were 1.78 µM (active) and 14.1 µM (active), respectively. Further, the call in [3], in experiment [5], in [13] and in experiment [9] was inactive. For the same molecule, the Potency entry in [4] is “inactive”.

As to `Brc1c(NC2=NCCN2)ccc2nccnc12`, the Potency result in experiment [1], in [2], in [8] and in experiment [10] was “inactive” in each case. In addition, the molecule was classed as inactive in experiment [3], in [5], in experiment [6] and in experiment [9].

As for `COc1cc(C(=O)OCCCN2CCCN(CCCOC(=O)c3cc(OC)c(OC)c(OC)c3)CC2)cc(OC)c1OC`, the Potency result in experiment [11], in experiment [4], in [7], in experiment [8] and in experiment [10] was “inactive” in each case. Further, the molecule was called inactive in experiment [3], in experiment [6] and in [9].

With `Cc1ccc(=O)n(-c2ccccc2)c1`, the Potency result in [1], in [2], in [4], in experiment [7], in experiment [8] and in experiment [10] was “inactive” each time. Further, the molecule was called inactive in [3], in experiment [5], in [6] and in experiment [9].

As for `Cc1ccc(/C(=C\CN2CCCC2)c2ccccn2)cc1`, the Potency result in experiment [11], in experiment [4], in experiment [7], in [8] and in experiment [10] was “inactive” throughout. The call in experiment [5], in [6] and in [9] was inactive.

Turning to `CC(C)(Oc1ccc(CCNC(=O)c2ccc(Cl)cc2)cc1)C(=O)O`, the Potency result in experiment [11], in experiment [4], in experiment [7], in experiment [8] and in [10] was “inactive” each time. The molecule was called inactive in [3], in [5], in [6] and in experiment [9].

On to `CCCCOCCOCCOCc1cc2c(cc1CCC)OCO2`, for which the Potency entry in experiment [2], in experiment [4], in experiment [8] and in [10] was “inactive” in each case. The molecule was classed as inactive in experiment [5].

On to `CN(C)CCCN1c2ccccc2Sc2ccc(C(F)(F)F)cc21`, for which the Potency entry in [11], in experiment [2], in experiment [4], in experiment [7] and in [8] was “inactive” throughout. Moreover, the outcome in experiment [3], in experiment [5] and in experiment [6] was inactive.

Consider `CCOC(=O)C1=C(C)NC(C)=C(C(=O)OC)C1c1cccc(Cl)c1Cl` (centres undefined), for which, in [3], the result was inactive. Besides, the Potency result in [4], in experiment [8] and in [10] was “inactive” throughout.

As to `Cc1cc(C)c(/C=C2\C(=O)Nc3ccccc32)[nH]1`, the Potency result in [11], in experiment [14], in experiment [4], in [8] and in experiment [10] was “inactive” throughout. Besides, the call in experiment [3], in [5] and in [6] was inactive.

`Cc1nc2ccccn2c(=O)c1CCN1CCC(C(=O)c2ccc(F)cc2)CC1`: the Potency entry in [1], in experiment [2], in experiment [4], in experiment [7], in [8] and in experiment [10] was “inactive” throughout. In addition, the outcome in experiment [3] and in experiment [6] was inactive.

Turning to `O=C(CCNNC(=O)c1ccncc1)NCc1ccccc1`, the Potency result in experiment [1], in [2], in experiment [4], in [7], in experiment [8] and in experiment [10] was “inactive” in each case. Besides, the outcome in experiment [3], in experiment [5], in [6] and in [9] was inactive.

Consider `COCCOC(=O)C1=C(C)NC(C)=C(C(=O)OC(C)C)C1c1cccc([N+](=O)[O-])c1` (centres undefined), for which the Potency result in [11], in [2], in [4], in experiment [7], in experiment [8] and in experiment [10] was “inactive” each time. Moreover, the molecule was classed as inactive in [3], in experiment [5] and in [6].

With `CCCOc1ccccc1-c1nc2n[nH]nc2c(=O)[nH]1`, the Potency entry in experiment [1], in [2], in [4], in experiment [7], in experiment [8] and in experiment [10] was “inactive” throughout. The molecule was classed as inactive in experiment [3], in experiment [5] and in experiment [6].

Consider `COCCCC/C(=N\OCCN)c1ccc(C(F)(F)F)cc1`, for which the Potency entry in experiment [11], in experiment [1], in experiment [4], in experiment [7], in experiment [8] and in experiment [10] was “inactive” throughout. Moreover, the molecule was called inactive in experiment [3], in experiment [5], in experiment [6] and in experiment [9].

For the molecule `CC(C)(C)c1ccc(C(=O)CCCN2CCC(OC(c3ccccc3)c3ccccc3)CC2)cc1`, the Potency entry in experiment [11], in experiment [2], in experiment [4], in experiment [7], in experiment [8] and in [10] was “inactive” each time. The result in experiment [3], in experiment [5], in [6] and in experiment [9] was inactive.

With `C[C@H](CS)C(=O)N1CCC[C@H]1C(=O)O`, the Potency entry in experiment [11], in experiment [4] and in experiment [8] was “inactive” each time. Further, the molecule was called inactive in [3].

For the origin of these results see PubChem BioAssay (NCATS).
